Data from PubChem BioAssay (EPA / NIEHS).
The source made the active and inactive calls. The calls were made as follows: active = hit-call score of the fitted dose curve at least 0.9, where 1 is the maximum; inactive = score below 0.9.

test: ATG_FoxO_CIS: Attagene CIS-FACTORIAL HepG2 Assay for human Forkhead box O (FoxO) (AID 2282943); conditions: HepG2 Attagene cis-reporter, FoxO element, mRNA; actives raise or lower the signal
Description: ATG_CIS is a cell-based, multiplexed-readout assay that uses HepG2, a human liver cell line, with measurements taken at 24 hours after chemical dosing in a 24-well plate.ATG_FoxO_CIS is one of 52 assay component(s) measured or calculated from the ATG_CIS assay. It is designed to make measurements of mRNA induction, a form of inducible reporter, as detected with fluorescence intensity signals by Reverse transcription polymerase chain reaction (RT-PCR) and Capillary electrophoresis technology.Data from the assay component ATG_FoxO_CIS was analyzed into 1 assay endpoint. This assay endpoint, ATG_FoxO_CIS, was analyzed with bidirectional fitting relative to DMSO as the negative control and baseline of activity. Using a type of inducible reporter, measures of mRNA for gain or loss-of-signal activity can be used to understand the reporter gene at the transcription factor-level as they relate to the gene FOXO1 and FOXO3. Furthermore, this assay endpoint can be referred to as a primary readout, because this assay has produced multiple assay endpoints where this one serves a reporter gene function. To generalize the intended target to other relatable targets, this assay endpoint is annotated to the dna binding intended target family, where the subfamily is forkhead box protein.
Human liver HepG2 cells are transiently transfected with multiple reporter transcription units (MRTUs) in 6-well plates using FuGene 6 reagent (Roche; 3 ml FuGene/1 mg DNA). The MRTU constructs are regulated by a cis-regulating element (promoter). […] A major difference between the CIS and TRANS system is that in CIS activities of endogenous TFs are measured, whereas the TRANS assay evaluates changes in activities of exogenous, chimeric NR-Gal4 proteins. […] At the end of 24 hour incubation, total RNA was isolated using TriZol reagent (Invitrogen). The isolated RNA is then reverse-transcribed using oligo(dT) primer and Mo-MLV reverse transcriptase (Invitrogen) with DNAse I (Ambion) treatment for 30 min. The one-tenth of the produced cDNA was amplified by PCR using Taq DNA polymerase (Invitrogen) and two reporter sequence-specific primers. The PCR products were fluorescently labeled by primer extension with 6-arboxyfluorescein (6-FAM) 5'-labeled reporter sequence-specific primer (2 min at 95 C, 20 s at 68 C and 10 min at 72 C) and these products were digested with 5U of HpaI (New England Biolabs) for 2h at 37 C. The fragments were purified using Qiaquick PCR columns (Qiagen), analyzed on an ABI 3130xL genetic analyzer (Applied Biosystems) with peak positions identified by using a set of X-rhodamine (ROX)-labeled MapMarker1000 molecular weight standards (BioVentures). The raw capillary electrophoresis data was processed using Attagraph software (Attagene).

Row | SMILES | outcome | AC50
1 | COc1cc(-c2ccc(N)c(OC)c2)ccc1N | inactive | –
2 | COP(=S)(OC)Oc1ccc(Sc2ccc(OP(=S)(OC)OC)cc2)cc1 | inactive | –
3 | CC1CN1P(=O)(N1CC1C)N1CC1C (stereo not given) | inactive | –
4 | O=C(Cl)c1ccc(Cl)cc1 | inactive | –
5 | CC1(C)CCC(Cc2ccc(Cl)cc2)C1(O)Cn1cncn1 (stereo not given) | inactive | –
6 | O=C1C2(Cl)C3(Cl)C4(Cl)C(Cl)(Cl)C5(Cl)C3(Cl)C1(Cl)C5(Cl)C24Cl (stereo not given) | inactive | –
7 | Clc1ccc(C2(Cn3cncn3)CC(Br)CO2)c(Cl)c1 (stereo not given) | inactive | –
8 | Oc1c(I)cc(I)cc1I | – | 100 µM (active)
9 | CN(C)N=O | inactive | –
10 | Nc1ccc(N=Nc2ccc(-c3ccc(N=Nc4c(S(=O)(=O)O)cc5cc(S(=O)(=O)O)c(N=Nc6ccccc6)c(O)c5c4N)cc3)cc2)c(N)c1 | inactive | –
11 | COC(=O)c1sccc1S(=O)(=O)NC(=O)Nc1nc(C)nc(OC)n1 | inactive | –
12 | CCC[CH2][Sn]([Cl])([Cl])[Cl] | inactive | –
13 | CC(=O)OC(c1ccccc1)C(Cl)(Cl)Cl (stereo not given) | inactive | –
14 | Oc1ccc(-c2ccccc2)cc1 | inactive | –
15 | O=[N+]([O-])c1c(Cl)c(Cl)cc(Cl)c1Cl | inactive | –
16 | Nc1ccc(-c2ccc(N)c(Cl)c2)cc1Cl | inactive | –
17 | COC[C@H](C)N(C(=O)CCl)c1c(C)csc1C | inactive | –
18 | COc1cccc(C=O)c1 | inactive | –
19 | COc1cc2c(cc1OC)[C@@]13CCN4CC5=CCO[C@H]6CC(=O)N2[C@H]1[C@H]6[C@H]5C[C@H]43 | inactive | –
20 | BrCCBr | inactive | –

Row | SMILES | outcome | AC50
21 | C=C(C)C(=O)[O][Sn]([CH2]CCC)([CH2]CCC)[CH2]CCC | – | 0.665 µM (active)
22 | ClCc1ccccn1 | inactive | –
23 | Cc1ccccc1N | inactive | –
24 | CC(C)(C)c1cc(O)ccc1O | inactive | –
25 | O=[N+]([O-])c1ccc(O)c([N+](=O)[O-])c1 | inactive | –
26 | COP(=S)(OC)Oc1c(Cl)cc(C)cc1Cl | inactive | –
27 | O=C(O)Cc1ccccc1 | inactive | –
28 | CCOC(=O)Nc1cccc(OC(=O)Nc2ccccc2)c1 | inactive | –
29 | CCC(C)c1cccc(C(C)CC)c1O (stereo not given) | inactive | –
30 | Fc1ccc(C2(Cn3cncn3)OC2c2ccccc2Cl)cc1 (stereo not given) | inactive | –
31 | Cc1cc(=O)[nH]o1 | inactive | –
32 | CC(=[OH+])/C=C(/C)[O-].CC(=[OH+])/C=C(/C)[O-].CC(=[OH+])/C=C(/C)[O-].[Fe] | inactive | –
33 | O=C/C=C/c1ccccc1 | inactive | –
34 | CCCCP(CCCC)CCCC | inactive | –
35 | ClC1(Cl)C2(Cl)C3(Cl)C4(Cl)C(Cl)(Cl)C5(Cl)C3(Cl)C1(Cl)C5(Cl)C24Cl (stereo not given) | inactive | –
36 | O=C(O)C(F)(F)C(F)(F)C(F)(F)C(F)(F)C(F)(F)C(F)(F)C(F)(F)C(F)(F)C(F)(F)C(F)(F)F | inactive | –
37 | Cc1ccc(N)cc1Cl | inactive | –
38 | COP(=S)(OC)Oc1cc(Cl)c(Cl)cc1Cl | inactive | –
39 | CC(C)(OO)c1ccccc1 | inactive | –
40 | CCC(=O)c1ccccc1 | inactive | –
